Data: PubChem BioAssay (EPA / NIEHS)
Activity calls are given as the source filed them. How the source made its calls: active means hit-call score of the fitted dose curve at least 0.9, where 1 is the maximum; inactive means score below 0.9.

Key:
[1] = read-out: Macrophage colony-stimulating factor (MCSF), CSF1 (gene 1435); experiment: BSK_CASM3C_MCSF: BioMAP Diversity Plus: CASM3C Assay for Macrophage colony-stimulating factor (MCSF) Biomarker Activity (AID 2283044); settings: primary human coronary artery smooth muscle cells; actives raise or lower the signal;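 further: M-CSF protein amount quantified by ELISA after 24 h exposure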
[2] = read-out: Low-density lipoprotein receptor (LDLR), LDLR (gene 3949); experiment: BSK_CASM3C_LDLR: BioMAP Diversity Plus: CASM3C Assay for Low-density lipoprotein receptor (LDLR) Biomarker Activity (AID 2283045); settings: primary human coronary artery smooth muscle cells; actives raise or lower the signal;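 further: LDLR protein level on the cell surface quantified by ELISA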
[3] = read-out: Monocyte Chemoattractant Protein-1 (MCP1), CCL2 (gene 6347); experiment: BSK_CASM3C_MCP1: BioMAP Diversity Plus: CASM3C Assay for Monocyte Chemoattractant Protein-1 (MCP1) Biomarker Activity (AID 2283046); settings: primary human coronary artery smooth muscle cells; actives raise or lower the signal;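 further: MCP-1 level quantified by ELISA 24 h after dosing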
[4] = BSK_CASM3C_Proliferation: Cell Proliferation Assessment in the BioMAP Diversity Plus: CASM3C Assay (AID 2283047); settings: primary human coronary artery smooth muscle cells;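 further: sulforhodamine B total protein stain as relative cell number at 560 nm; sub-confluent cells exposed 48 h before staining; fitted both ways against DMSO so gain or loss of cell number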
[5] = read-out: Monokine induced gamma interferon (MIG), CXCL9 (gene 4283); experiment: BSK_CASM3C_MIG: BioMAP Diversity Plus: CASM3C Assay for Monokine induced gamma interferon (MIG) Biomarker Activity (AID 2283048); settings: primary human coronary artery smooth muscle cells; actives raise or lower the signal;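 further: MIG protein level measured by ELISA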
[6] = read-out: serum amyloid A (SAA), SAA1 (gene 6288); experiment: BSK_CASM3C_SAA: BioMAP Diversity Plus: CASM3C Assay for serum amyloid A (SAA) Biomarker Activity (AID 2283049); settings: primary human coronary artery smooth muscle cells; actives raise or lower the signal;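 further: SAA protein level quantified by ELISA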
[7] = BSK_CASM3C_SRB: Viability Assessment in the BioMAP Diversity Plus: CASM3C Assay (AID 2283050); settings: primary human coronary artery smooth muscle cells;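 further: cells exposed to compound for 24 h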
[8] = read-out: Thrombomodulin, THBD (gene 7056); experiment: BSK_CASM3C_Thrombomodulin: BioMAP Diversity Plus: CASM3C Assay for Thrombomodulin Biomarker Activity (AID 2283051); settings: primary human coronary artery smooth muscle cells; actives raise or lower the signal;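 further: thrombomodulin protein level measured by ELISA 24 h after dosing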
[9] = read-out: Tissue Factor, F3 (gene 2152); experiment: BSK_CASM3C_TissueFactor: BioMAP Diversity Plus: CASM3C Assay for Tissue Factor Biomarker Activity (AID 2283052); settings: primary human coronary artery smooth muscle cells; actives raise or lower the signal;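 further: cell surface tissue factor protein level read by ELISA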
[10] = read-out: Urokinase-type plasminogen activator receptor (uPAR), PLAUR (gene 5329); experiment: BSK_CASM3C_uPAR: BioMAP Diversity Plus: CASM3C Assay for Urokinase-type plasminogen activator receptor (uPAR) Biomarker Activity (AID 2283054); settings: primary human coronary artery smooth muscle cells; actives raise or lower the signal;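 further: cell-surface uPAR protein level quantified by ELISA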
[11] = read-out: Vascular cell adhesion molecule 1 (VCAM1), VCAM1 (gene 7412); experiment: BSK_CASM3C_VCAM1: BioMAP Diversity Plus: CASM3C Assay for Vascular cell adhesion molecule 1 (VCAM1) Biomarker Activity (AID 2283055); settings: primary human coronary artery smooth muscle cells; actives raise or lower the signal;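 further: VCAM-1 protein level quantified by ELISA on the cells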
[12] = read-out: Collagen III, COL3A1 (gene 1281); experiment: BSK_hDFCGF_CollagenIII: BioMAP Diversity Plus: hDFCGF Assay for Collagen III Biomarker Activity (AID 2283056); settings: primary human foreskin fibroblasts; actives raise or lower the signal
Procedure, shortened: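 hDFCGF primary human dermal fibroblasts; 24 h chemical exposure; collagen III by ELISA; bidirectional curve fit vs DMSO baseline (gain or loss of signal).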

[13] = read-out: Epidermal growth factor receptor (EGFR), EGFR (gene 1956); experiment: BSK_hDFCGF_EGFR: BioMAP Diversity Plus: hDFCGF Assay for Epidermal growth factor receptor (EGFR) Biomarker Activity (AID 2283057); settings: primary human foreskin fibroblasts; actives raise or lower the signal
Procedure, shortened: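 Cell-based multiplexed assay in primary human foreskin fibroblasts. EGFR is read by ELISA 24 h after treatment and compared with DMSO controls.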

[14] = read-out: Interleukin-8 (IL8), CXCL8 (gene 3576); experiment: BSK_hDFCGF_IL8: BioMAP Diversity Plus: hDFCGF Assay for Interleukin-8 (IL8) Biomarker Activity (AID 2283058); settings: primary human foreskin fibroblasts; actives raise or lower the signal
Procedure, shortened: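 ELISA read-out of IL-8 from primary human foreskin fibroblast cultures taken 24 h after dosing; values are bidirectional fits relative to DMSO vehicle.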

[15] = BSK_hDFCGF_Proliferation: Cell Proliferation Assessment in the BioMAP Diversity Plus: hDFCGF Assay (AID 2283059); settings: primary human foreskin fibroblasts;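 further: curves fitted for both rise and fall of signal versus DMSO baseline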
Procedure, shortened: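 Sub-confluent human foreskin fibroblast cultures receive test chemical […]. Relative cell number is quantified by sulforhodamine B staining (0.1%, after 10% TCA fixation) at 560 nm, with bidirectional fitting referenced to DMSO.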

[16] = BSK_hDFCGF_SRB: Viability Assessment in the BioMAP Diversity Plus: hDFCGF Assay (AID 2283061); settings: primary human foreskin fibroblasts;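 further: cells exposed to compound for 24 h before the read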
Procedure, shortened: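 Primary human foreskin fibroblasts; 24 h post-dose; fixed 10% TCA, stained 0.1% SRB, A560 read; total protein as overt cytotoxicity measure; curves fit bidirectionally vs DMSO control.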

[17] = read-out: TIMP metallopeptidase inhibitor 1 (TIMP1), TIMP1 (gene 7076); experiment: BSK_hDFCGF_TIMP1: BioMAP Diversity Plus: hDFCGF Assay for TIMP metallopeptidase inhibitor 1 (TIMP1) Biomarker Activity (AID 2283062); settings: primary human foreskin fibroblasts; actives raise or lower the signal
Procedure, shortened: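 ELISA readout of TIMP-1 from human dermal foreskin fibroblast cultures 24 h post-dosing. Curves were fitted in both directions against DMSO baseline, with SRB total-protein staining in parallel cultures as a cytotoxicity check.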

[18] = read-out: Monokine induced gamma interferon (MIG), CXCL9 (gene 4283); experiment: BSK_hDFCGF_MIG: BioMAP Diversity Plus: hDFCGF Assay for Monokine induced gamma interferon (MIG) Biomarker Activity (AID 2283063); settings: primary human foreskin fibroblasts; actives raise or lower the signal
Procedure, shortened: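 Fibroblasts (human foreskin, primary) dosed, 24 h, MIG by ELISA; fit bidirectional vs DMSO.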

[19] = read-out: Macrophage colony-stimulating factor (MCSF), CSF1 (gene 1435); experiment: BSK_hDFCGF_MCSF: BioMAP Diversity Plus: hDFCGF Assay for Macrophage colony-stimulating factor (MCSF) Biomarker Activity (AID 2283060); settings: primary human foreskin fibroblasts; actives raise or lower the signal
Procedure, shortened: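 ELISA read-out of M-CSF in human dermal foreskin fibroblast cultures, 24 h after chemical dosing; gain or loss of signal fitted bidirectionally relative to DMSO baseline.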

[20] = read-out: Interferon-gamma inducible Protein 10 (IP10), CXCL10 (gene 3627); experiment: BSK_hDFCGF_IP10: BioMAP Diversity Plus: hDFCGF Assay for Interferon-gamma inducible Protein 10 (IP10) Biomarker Activity (AID 2283053); settings: primary human foreskin fibroblasts; actives raise or lower the signal
Procedure, shortened: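 Chemical-treated human skin fibroblasts (primary) were sampled at 24 h for IP-10 by ELISA. Both increases and decreases relative to DMSO were scored.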

Measured: AC50

CC(C)COC(=O)c1ccccc1C(=O)OCC(C)C
active: [8] 20 µM | [12] 23.9 µM
not listed: [19] | [20]
inactive: all other assays above

Nc1cc(Cl)cc(C(=O)O)c1Cl
not listed: [19] | [20]
inactive: all other assays above

Cc1cc(N=Nc2ccccc2C)ccc1N
active: [4] 23.6 µM | [8] 10.7 µM | [12] 20 µM | [15] 9.37 µM | [19] 28.3 µM | [16] 34.5 µM | [18] 33.4 µM
not listed: [20]
inactive: all other assays above

CS(=O)(=O)NC(=O)c1cc(Oc2ccc(C(F)(F)F)cc2Cl)ccc1[N+](=O)[O-]
not listed: [9]
inactive: all other assays above

Clc1ccc(C(c2ccc(Cl)cc2)C(Cl)Cl)cc1
inactive: [5] | [6] | [7] | [11] | [13]
active: [1] 15.2 µM | [2] 5.11 µM | [3] 32.1 µM | [4] 32.1 µM | [8] 24.1 µM | [9] 26.4 µM | [10] 36.7 µM | [12] 5.06 µM | [14] 12.2 µM | [15] 11.9 µM | [16] 9.91 µM | [17] 11.2 µM | [18] 11.8 µM

ClC1=C(Cl)[C@]2(Cl)[C@H]3[C@H]([C@@H]4C=C[C@H]3C4)[C@@]1(Cl)C2(Cl)Cl
inactive: [8] | [9] | [13]
active: [1] 29 µM | [2] 32.6 µM | [3] 34 µM | [4] 34.3 µM | [5] 31.6 µM | [6] 31.7 µM | [7] 31.3 µM | [10] 32 µM | [11] 38.9 µM | [12] 13.7 µM | [14] 31.3 µM | [15] 5.71 µM | [16] 10.3 µM | [18] 16.4 µM

O=[N+]([O-])C(Br)(CO)CO
inactive: [1] | [2] | [9] | [10]
active: [3] 28.1 µM | [4] 24.7 µM | [5] 32.7 µM | [6] 30.3 µM | [7] 32.7 µM | [8] 24.7 µM | [11] 28.1 µM | [12] 36.7 µM | [13] 36.4 µM | [14] 37.2 µM | [15] 2.66 µM | [16] 30.5 µM | [17] 32.9 µM | [18] 30.2 µM
